Here are results for 103 compounds from PubChem BioAssay AID488857 (Sanford-Burnham Center for Chemical Genomics, 2010).

The campaign covered roughly 1,400 compounds. About 560 (40%) were called active. So high a share suggests a set chosen from earlier hits. The list shows a part of the results. Values without a mark were called inactive.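 The calls were made as follows: active = mean inhibition over duplicate tests at 10 µM above 50%; inactive = the rest.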

This assay in a line: ASC/caspase-1 reporter retest in S. cerevisiae at one dose, specificity check for NALP1 project (AID 488857). The note with it: S. cerevisiae ASC/Caspase-1, beta-galactosidase luminescence, 24 h; at 10 µM; active compounds read high.
For the compound `COc1ccc(Nc2ccnc(Nc3ccc(OC)cc3)n2)cc1`, the inhibition is 64.2% (active). With `COc1ccc(Cc2ccc(OC)c(N)c2)cc1N`, the inhibition is 53.1% (active). Turning to `CC(CCc1ccccc1)NC(=O)c1cc2sccc2n1C` (stereo not drawn), the inhibition is 52% (active). For `CNC(=O)c1ccsc1NC(=O)c1sc2ccccc2c1Cl`, the inhibition was 58.8% (active). For `O=C(Nc1ccc2c(c1)Cc1ccccc1-2)c1ccncc1`, the inhibition is 74.5% (active). For `COc1ccc(C)cc1NC(=O)c1ccc(CN2CCN(c3ccccc3)CC2)cc1`, the inhibition was 33.5%.

Turning to `CCOC(=O)c1c(O)c2cc(Cl)ccc2n(CC)c1=O`, the inhibition was 40.3%. Take `Cc1cc(/C=C2/SC(=S)N(c3ccc([N+](=O)[O-])cc3)C2=O)c(C)n1-c1cccnc1`: the inhibition was 37.3%.

With `COc1ccc(OCC#CCNC(C)(C)C)cc1`, the inhibition was 30.3%.

With `CCn1cc(C(=O)O)c(=O)c2cc(F)c(N3CCNCC3)cc21`, the inhibition is 30.4%. For `CCOC(=O)c1c(C)c(C(=O)NCCCOC(C)C)c(C)n1C`, the inhibition was 26.7%. The result for `CCOC(=O)Nc1cccc(Nc2ccccc2)c1` reads 59.8% (active); that for `CCOc1ccc2nc(SC3CC(=O)N(c4cccc(OC)c4)C3=O)sc2c1` (stereo not drawn), 85% (active); that for `COc1cccc(CN(C)CC(=O)Nc2cccc(S(N)(=O)=O)c2)c1OC`, 32.5%. The result for `Cc1ccccc1-c1ccc(C(=O)Nc2cccc(F)c2)o1` reads 56.5% (active); that for `CC1(O)N(Cc2ccccc2)C(=O)OC12CCCCC2` (stereo not drawn), 45.9%. The figure for `CCN(C(=O)[C@@H]1CCCN1C(=O)c1cccs1)c1nc2cc(Cl)ccc2s1` is 62.6% (active). Take `O=C(c1cccc([N+](=O)[O-])c1)n1nc(-c2ccccc2)nc1NCc1ccccc1`: the inhibition is 49.2%. `Cc1ccc2nc(N(CCCN(C)C)C(=O)CCc3ccccc3)sc2c1`: the inhibition was 54.9% (active). `CN1C(=O)CSc2ccc(NC(=O)N3CCN(c4ccccn4)CC3)cc21`: the inhibition was 40.5%.

Turning to `CC(=O)c1ccc(NC(=O)Nc2ccc(Cl)cc2)cc1`, the inhibition is 44.4%. Take `O=C(Cc1cccs1)Nc1nc(-c2ccc(F)cc2F)cs1`: the inhibition is 74.7% (active). As to `CNc1ccc(/C=C/C(=O)c2ccc3c(c2)OCCO3)cc1[N+](=O)[O-]`, the inhibition is 66.7% (active). For the compound `CCC(=O)N(Cc1cc2c(C)ccc(C)c2[nH]c1=O)C1CCCCC1`, the inhibition is 36.8%. Take `CCn1c(COc2ccccc2C)nnc1SCC(=O)N1CCN(c2ccccc2)CC1`: the inhibition is 40.5%. Take `COC(=O)c1ccccc1NC(=O)CN1CCC(n2nnc3cc(F)ccc32)CC1`: the inhibition was 33.6%. For the compound `Cc1cccc(/C=N/n2c(-c3cc(-c4ccccc4)n[nH]3)n[nH]c2=S)c1`, the inhibition was 53.3% (active). With `O=C(NC1=NCCS1)c1ccc(Cl)s1`, the inhibition is 53% (active). The figure for `Cc1ccc2nc(Cl)c(C3CC(c4cccs4)=NN3C(=O)CCCC(=O)O)cc2c1` (stereo not drawn) is 30.2%; for `CC(NC(=O)c1ccc(F)cc1)C(=O)NC1=NCCS1` (stereo not drawn) it is 38.4%; for `CCOC(=O)C1=NN(C(=O)c2ccc(C)cc2)C(O)(c2ccc(Cl)cc2)C1` (stereo not drawn) it is 50.6% (active). The figure for `CCOC(=O)c1cc(-c2ccc(OC)cc2)nc2c1c(C)nn2CCC#N` is 49.6%; for `C/C(=N\NC(=O)Cc1csc(N2CCOCC2)n1)c1ccccc1` it is 29.2%. The figure for `O=C(NC(=S)NCCCN1CCOCC1)c1ccc([N+](=O)[O-])cc1` is 37%; for `Cc1ccc(C(=O)c2no[n+]([O-])c2C(=O)c2ccc(C)cc2)cc1` it is 77.2% (active); for `COc1ccc2c(c1)C1=NN(/C(C)=C/C(C)=O)C(c3ccc(F)cc3)C1CC2` (stereo not drawn) it is 45.9%. Take `CCCCCCOc1ccc(/C(C)=N/NC2=NCCN2)cc1`: the inhibition was 80.3% (active).

For `COc1cc(N2C(=O)CSC2=S)cc(OC)c1OC`, the inhibition is 81.3% (active). Regarding `CCCC(=O)c1ccc(-c2ccccc2)cc1`, the inhibition was 57.2% (active). As for `CCCCCCCCCCCCCCCC[n+]1ccc(/C=N/O)cc1`, the inhibition is 85.1% (active). Take `COc1ccc(-c2noc(CCC(=O)N3CCC(C)CC3)n2)cc1`: the inhibition was 47.6%. Consider `COc1ccc(OCC(=O)NC(=S)N2CCCc3ccccc32)cc1`, for which the inhibition was 37.9%. The result for `NC(=S)N/N=C/c1coc2c(ccc3ccccc32)c1=O` reads 58% (active); that for `COc1cc(/C=C/C(=O)Nc2ccc(C)cc2)cc(OC)c1OC`, 46.8%. Regarding `C(=C\c1nc(N2CCCC2)c2ccccc2n1)/c1ccccc1`, the inhibition was 91.5% (active).

`CC1CCN(C(=O)/C=C/c2ccc(C(C)(C)C)cc2)CC1`: the inhibition was 63.4% (active).

Turning to `CCOC(=O)c1ccc(NC(=O)c2nccnc2C(=O)O)cc1`, the inhibition was 38.5%. For the compound `COc1ccc(Cc2nnc(SC)[nH]c2=O)cc1`, the inhibition was 20.1%. For the compound `COC(=O)c1sccc1NC(=O)c1csc(C)c1`, the inhibition was 49%. For `CCn1c(C(=O)N2CCc3ccccc3C2)cc2oc3ccccc3c21`, the inhibition is 44.5%. Turning to `CCc1cccc2c(C(=O)COC(=O)c3ccccc3)c[nH]c12`, the inhibition was 43.6%. As to `Cc1ccc(N2C(=N)/C(=C3/Nc4ccccc4S3)C(c3ccccc3)C2=O)cc1` (stereo not drawn), the inhibition was 38.5%. On to `COC(=O)N/N=C/c1ccc(-c2cccc(Cl)c2)o1`, for which the inhibition was 80.9% (active).

For the compound `Cc1ccc(C(=O)NCCc2cccc(Cl)c2)cc1[N+](=O)[O-]`, the inhibition was 73.5% (active). As for `O=C1OC(/C=C/c2ccc(Cl)cc2)=NC/1=C/c1ccco1`, the inhibition is 39.5%. `CC1(C)CCSC(/C=C/c2ccccc2)=N1`: the inhibition was 92% (active). The result for `Cc1cc(C=C2C(=O)c3ccccc3C2=O)c(C)n1C` reads 37.7%. For `CCOC(=O)c1nc(C)sc1-c1ccnn1S(=O)(=O)c1ccc(C)cc1`, the inhibition was 45.4%. The result for `CCOc1ccc(C(=O)Nc2ccc(-c3nc4ccccc4[nH]3)cc2)cc1[N+](=O)[O-]` reads 39.4%; that for `O=C1O/C(=C/c2ccccc2)c2ccccc21`, 78.5% (active); that for `COc1ccccc1/C=N\N=C(\N)c1ccccn1`, 48.5%. On to `CCCCCCCCCCCCCCCC[n+]1cccc2ccccc21`, for which the inhibition is 93.7% (active). The figure for `Cc1ccc(NC(=O)N2CCc3ccccc3C2)cc1` is 69.2% (active); for `C=CCc1cccc(/C=N/c2nc3ccccc3n2CC)c1O` it is 31.1%.

In the case of `Cc1ccsc1/C=N/n1c(-c2ccccn2)n[nH]c1=S`, the inhibition was 54.9% (active).

For `CCOC(=O)C[N+](CC)(CC)CC#Cc1ccccc1`, the inhibition is 5.45%. `c1ccc(-c2nc3cc4ccccc4cc3[nH]2)nc1`: the inhibition was 84.5% (active). For `CCOc1ccc(OCCCCn2ccnc2)cc1`, the inhibition was 54.8% (active). In the case of `CN(C)c1nc(N)nc(CSc2nnnn2-c2ccc(C(=O)O)cc2)n1`, the inhibition is 18.2%. For `CCN1/C(=C/c2ccc3cc(C)ccc3[n+]2CC)Sc2ccccc21`, the inhibition is 100% (active). `COc1cc(NC(C)CCCN)c2ncccc2c1Oc1ccccc1` (stereo not drawn): the inhibition was 29.6%. As for `Cc1c([N+](=O)[O-])c(C(=O)Nc2ccc3c(c2)OCCO3)nn1C`, the inhibition was 24.6%.

Take `Nc1ccc(C(=O)Nc2nc3ccccc3s2)cc1`: the inhibition is 75.4% (active). The result for `COC(=O)/C(=N/Nc1ccc(C)cc1)N1CCCc2ccccc21` reads 40.6%; that for `Cc1ccc(-n2nnnc2C(Cl)c2nnnn2-c2ccc(C)cc2)cc1`, 40.1%. The figure for `O=c1oc2ccccc2nc1/C=C(O)/C=C/c1ccc(F)cc1` is 47.2%.

On to `CC(=O)OCC(=O)[C@H]1CC[C@H]2[C@@H]3CC=C4C[C@@H](O)CC[C@]4(C)[C@H]3CC[C@]12C`, for which the inhibition is 32.5%. As for `CN1CCN(S(=O)(=O)c2ccc(NC(=S)NC(=O)C(C)(C)C)cc2)CC1`, the inhibition is 31.6%. For `CCCCOc1ccc(CSC2=NCCN2)cc1[N+](=O)[O-]`, the inhibition is 40.1%. In the case of `C1CCC(C(CC2CCCCN2)C2CCCCC2)CC1` (stereo not drawn), the inhibition is 39.9%. In the case of `O=C(O)C1C2C=CC(C2)C1C(=O)NCc1ccc(Cl)c(Cl)c1` (stereo not drawn), the inhibition was 45.9%.

With `COC(=O)c1c(NC(NC(=O)C(C)C)C(Cl)(Cl)Cl)sc2c1CCC2` (stereo not drawn), the inhibition was 33.2%. In the case of `Cc1ccc(OCCCCN2CCCCC2)c(Br)c1`, the inhibition was 62.1% (active). The result for `Cc1ccc(NC(=O)/C=C\C(=O)NCC(=O)O)cc1C` reads 39%; that for `CC(C)(C)C(=O)NC1CCN(S(=O)(=O)c2ccc(C(F)(F)F)cc2)CC1`, 23.1%; that for `COC(=O)N/N=C/c1ccc(OC(=O)c2ccco2)c(OC)c1`, 30.8%. For the compound `O=C(COc1ccc(CO)cc1Cl)Nc1ccc(F)cc1`, the inhibition was 38.2%.

Consider `COc1ccc(/C=C2\SC(N3CCc4ccccc4C3)=NC2=O)cc1`, for which the inhibition is 76.5% (active). As to `Cc1c(Cl)sn(-c2ccc(Cl)cc2)c1=O`, the inhibition is 84.5% (active). The figure for `COc1ccc(CN2CC(C(=O)NCCN3CCN(c4ccccc4F)CC3)CC2=O)cc1` (stereo not drawn) is 29.6%; for `Cc1sc(-c2ccncc2)nc1OC(=O)c1ccccc1` it is 36.9%.

For the compound `CC(C)N1CCC2(CC1)N=C(c1ccc3c(c1)OCO3)CC(c1cc(Cl)ccc1O)N2` (stereo not drawn), the inhibition is 74.5% (active). With `Cc1cc(C)c(NC(=O)/C(=C/c2ccccc2)c2ccccc2)c(C)c1`, the inhibition was 31.6%. As to `CSc1nc(C)cc(OCCO)n1`, the inhibition is 40.9%. On to `CN(Cc1ccccc1)c1ncnc2c1cnn2-c1ccccc1`, for which the inhibition was 66.2% (active). The result for `CCOC(=O)n1c(=O)n(Cc2ccccc2)c2ccccc21` reads 47.1%; that for `c1ccc2cc(CSCc3nc4ccccc4[nH]3)ccc2c1`, 71.4% (active). Turning to `COc1ccc(N=c2cc(-c3ccc(OC)cc3)oc3ccccc23)cc1`, the inhibition is 54.5% (active). `COc1cccc(NC2=C(Cl)C(=O)OC2OC(=O)c2ccco2)c1` (stereo not drawn): the inhibition is 38.3%. As to `CCc1cc(OCCCCNCc2ccccc2)ccc1Cl`, the inhibition is 44.5%.

In the case of `O=C(Nc1ccc(C#Cc2ccccc2)cc1)C1CC1`, the inhibition is 73.2% (active). Regarding `O=C(O)CC1NC(=S)N(c2ccccc2)C1=O` (stereo not drawn), the inhibition is 31.6%.

As to `COC(=O)c1c(N)c(C#N)c2n1CCCCC2`, the inhibition is 37.8%.

A word on the inhibition: it is the percentage by which the read-out fell short of the control.
